Reference: PubChem BioAssay (NCATS)
Inconclusive results are not listed. Values without a mark were called inactive. Calls follow the shape of the dose curve; as a rule, active = well fitted activation curve with a large enough effect; inconclusive = small, poorly fitted or top-dose-only effect; inactive = flat fitted curve, though single readings scatter.

Test: Primary redox qHTS assay for identification of artifact compounds. (AID 1845223);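 also: 0% = DMSO and 100% = reference compound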
Settings: Amplex Red/HRP redox cycling with DTT, fluorescence; series mostly up to 53.8 µM; redox activity (% of DA3003): at the top concentration
How it was run: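 Redox-cycling detection via DTT (250 uM final) oxidation coupled to Amplex Red (25 uM)/HRP (250 mU/mL) in HBSS. 15 min preincubation plus 30 min after DTT, room temperature. Ex/Em 525/598 nm; 4-parameter Hill fit against DMSO and 10 uM DA3003.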

| SMILES | redox activity (% of DA3003) |
| --- | --- |
| Cc1cc(C)c2nc(-c3ccccn3)cc(C(=O)Nc3ccc(S(=O)(=O)Nc4onc(C)c4C)cc3)c2c1 | 16.5% |
| COc1ccc(N2CCN(CCCNC(=O)Cn3c(=O)c4cccn4c4c(C)ccnc43)CC2)cc1 | -1.06% |
| C=C[C@H]1[C@H](O[C@@H]2O[C@H](CO)[C@@H](O)[C@H](O)[C@H]2O)OC=C(C(=O)OC)[C@H]1CCO | -16.2% |
| C=C[C@@](C)(CCC=C(C)C)O[C@@H]1O[C@H](CO[C@@H]2OC[C@H](O)[C@H](O)[C@H]2O)[C@@H](O)[C@H](O)[C@H]1O | -2.06% [at 25.6 µM] |
| C[C@]12CCC[C@](C)(C(=O)O)C1[C@@H](O)[C@@H](O)C13CC(CCC12)C(CO)(O[C@@H]1O[C@H](CO)[C@@H](O)[C@H](O)[C@H]1O)C3 (stereo partly drawn) | -14.5% [at 25.6 µM] |
| C=C(CCO[C@@H]1O[C@H](CO)[C@@H](O)[C@H](O)[C@H]1O)C(=O)O | -11.2% |
| CC1(C)C[C@H](O)C[C@@]2(C)[C@H]1[C@H](O)C=C1COC(=O)[C@@]12O | -3.46% |
| CC(=O)c1c(C)cccc1O[C@@H]1O[C@H](CO)[C@@H](O)[C@H](O)[C@H]1O | -13.3% |
| C=C1CCC2[C@@](C)(C(=O)O)CCC[C@@]2(C)[C@@H]1CCc1ccoc1 (stereo partly drawn) | 8.63% |
| CC1=C(C(=O)OC2OC(COC3OC(CO)C(O)C(O)C3O)C(O)C(O)C2O)C(C)(C)CCC1 (stereo not drawn) | -1.13% [at 25.6 µM] |
| CC1CC(=O)C2C(O)(C1)CC(O)C13OC1c1c(O)cccc1C(=O)C23O (stereo not drawn) | -6.89% |
| CC(O)/C=C/C1(O)C(C)C(O)C(O[C@@H]2O[C@H](CO)[C@@H](O)[C@H](O)[C@H]2O)CC1(C)C (stereo partly drawn) | -8.05% [at 25.6 µM] |
| O=C(Nc1cc(-c2ccccc2)nn1-c1ccccc1)c1ccc([N+](=O)[O-])cc1 | -6.52% |
| O=C(N[C@@H]1CC[C@@H](c2cccc(F)c2F)CN(CC(F)(F)F)C1=O)N1CCC(n2c(=O)[nH]c3ncccc32)CC1 | -4.95% |
| CC/C=C\CC1C(CC(=O)O)CCC1OC1OC(CO)C(O)C(O)C1O (stereo not drawn) | -12.4% |
| COc1cc(O)c2c(c1)C1(OC2=O)C(C)=CC(=O)C1O (stereo not drawn) | -15.6% |
| OC[C@H]1O[C@@H](OCc2ccccc2)[C@H](O[C@@H]2OC[C@@H](O)[C@H](O)[C@H]2O)[C@@H](O)[C@@H]1O | -11.4% [at 25.6 µM] |

| SMILES | redox activity (% of DA3003) |
| --- | --- |
| C[C@H]1CC(=O)C2=C(C1)C(O)C(O)[C@@]1(O)[C@H]2C(=O)c2cccc(O)c2[C@@H]1O (stereo partly drawn) | -10.6% |
| CC1(C)CC[C@]2(C(=O)O[C@@H]3O[C@H](CO)[C@@H](O)[C@H](O)[C@H]3O)CC[C@]3(C)C(=CCC4[C@@]5(C)C[C@H](O)[C@H](O[C@@H]6OC[C@@H](O)[C@H](O)[C@H]6O)[C@@](C)(CO)C5CC[C@]43C)C2C1 (stereo partly drawn) | 17.7% [at 11.5 µM] |
| COc1cc(Nc2nc3ccccc3nc2NS(=O)(=O)c2cccc(NC(=O)c3ccc(C)c(OC)c3)c2)cc(OC)c1 | 1.47% |
| C=C1CC23CC1CCC2C12OC(=O)C(C)(C(O)C(O)C1O)C2C3C(=O)O (stereo not drawn) | -1.92% |
| COc1ccc(C(=O)CC(=O)O)c2c1C=CC(C)(C)O2 | -5.75% |
| O=C(Nc1ccc(N2CCC(C(=O)N3CCOCC3)CC2)cc1)c1cnc(Oc2ccccc2)nc1 | -0.423% |
| O=C(C[C@@H]1C(C(=O)O)=CO[C@@H](O[C@@H]2O[C@H](CO)[C@@H](O)[C@H](O)[C@H]2O)/C1=C\CO)OCCc1ccc(O)c(O)c1 | -1.92% [at 25.6 µM] |
| C[C@@H]1O[C@@H](OC[C@H]2O[C@@H](OCc3ccccc3)[C@H](O)[C@@H](O)[C@@H]2O)[C@H](O)[C@H](O)[C@H]1O | -16.1% [at 25.6 µM] |
| CC1=CC(=O)CC(C)(C)C1/C=C/C(C)OC1OC(COC2OCC(O)C(O)C2O)C(O)C(O)C1O (stereo not drawn) | -2.34% [at 25.6 µM] |
| O=[N+]([O-])c1cc(Cl)ccc1S(=O)(=O)N1CCN(Cc2ccccc2)CC1 | -2.33% |
| CCC(=O)N1CCc2cc(OC)c(O)cc2C1 | -1.07% |
| Cc1c(C)c(NCC(=O)N(C)C2CCN(Cc3ccc(C(N)=O)cc3)CC2)c(C)c(C)c1N | -0.361% |
| CC1(C)CCC2(C(=O)O)CCC3(C)C(=CCC4C5(C)CCC(O)C(C)(CO)C5C(O)CC43C)C2C1 (stereo not drawn) | 9.28% [at 25.6 µM] |
| C/C(=C/CO)CC[C@H]1[C@]2(C)C[C@H](O)CC(C)(C)[C@H]2CC[C@]1(C)O | -15.7% |
| COc1cc(/C=C/CO[C@@H]2O[C@H](CO)[C@@H](O)[C@H](O)[C@H]2O)cc(OC)c1O[C@@H]1O[C@H](CO)[C@@H](O)[C@H](O)[C@H]1O | -5.65% [at 25.6 µM] |
| O=C(c1ccc(Cl)c([N+](=O)[O-])c1)N1CCN(c2ccccc2F)CC1 | 3.57% |
